# Reference: publication PMC5540273 (PLoS ONE, 2017)
# System: TAOK2
# Settings: concentration: 1 μM, replicates: in singlicate; n = 1
# 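Further: KINOMEscan kinase panel screen.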
row,Structure (SMILES),%Inh
1,CN1CCC(n2cnc(-c3ccc(F)cc3)c2-c2ccnc(NC3CCNCC3)n2)CC1 [SB-229482],0%
2,COc1cc2ncnc(Nc3ccc(OCc4ccccc4Br)c(Cl)c3)c2cc1OC.Cl [GI261590],0%
3,CC(=O)Nc1n[nH]c2ncc(-c3ccccc3)cc12 [SB-548492],24%
4,CNc1nccc(-c2c(-c3ccc(F)cc3)ncn2C2CCN(C)CC2)n1 [SB-222903],7%
5,O=C(Nc1ccccc1F)NC1CCN(c2ccnc(Nc3ccc(F)cc3)n2)C1 (stereo not shown) [GSK1379722],0%
6,O=C(NCCCN1CCCC1=O)c1cnc(NCc2cc(Cl)ccc2Cl)nc1NC1CCNCC1,0%
7,O=c1cc(N2CCOCC2)nc2n(Cc3cccc(Cl)c3)ccn12 [GSK2296823],0%
8,Nc1n[nH]c2nnc(-c3ccccc3)cc12 [SB-517389],0%
9,O=C(Nc1n[nH]c2nc(-c3ccco3)c(Br)cc12)c1ccc(CN2CCCC2)cc1.O=C(O)[C@H](O)[C@@H](O)C(=O)O [SB-742352],0%
10,Nc1nc(-c2cccnc2)c(-c2ccnc3ccccc23)s1 [GW684083],0%
11,c1ccc(-c2ccc3c(-c4ccnc(Nc5ccc6c(c5)OCCO6)n4)cnn3n2)cc1 [GW818941],0%
12,Nc1nc(-c2ccc3c(N)n[nH]c3c2)cc(N2CCC[C@@H](C(=O)Nc3ccccc3)C2)n1.O=C(O)C(F)(F)F.O=C(O)C(F)(F)F [GSK2288359],0%
13,COC(=O)c1cccc(NC(=O)NCCNc2ccnc(Nc3ccc(F)cc3)n2)c1 [GSK1379883],0%
14,COC(=O)c1c(-c2ccccc2)c2cc(Cl)ccc2c(=O)n1Cc1ccc(S(C)(=O)=O)cc1,0%
15,FC(F)(F)c1ccc(-c2cc(-c3c[nH]nc3-c3ccccn3)ccn2)cc1 [GW599550],0%
16,COc1ccc(NC(=O)c2ccc(-c3cc(-c4nnc(C)o4)ccc3C)cc2)cc1 [GW595885],0%
17,Cl.Cl.c1ccc(-c2cc3ccncc3cc2OC2CCNCC2)cc1 [GSK1122999],0%
18,CS(=O)(=O)CCNCc1nc(-c2ccc3ncnc(Nc4ccc(OCc5cccc(F)c5)c(Cl)c4)c3c2)cs1.Cl [GW583340],0%

row,Structure (SMILES),%Inh
1,Cn1ccc2ncnc(Oc3ccc(NC(=O)Nc4cccnc4)c(Cl)c3)c21,0%
2,Fc1cccc(COc2ccc(Nc3ncnc4sc(-c5ccc[nH]5)cc34)cc2Cl)c1 [GW707818],8%
3,Cl.Cn1ccc(-c2cccc(Nc3ccnc4cc(-c5nccs5)ccc34)c2)n1 [GW525701],0%
4,CS(=O)(=O)CCNCc1ccc(-c2ccc3ncnc(Nc4ccc(OCc5ccccc5)c(Cl)c4)c3c2)o1.Cl [GW574783],0%
5,COc1ccc(Nc2nccc(N3CCC(NC(=O)Nc4ccc5c(c4)OCO5)C3)n2)cc1 (stereo not shown) [GSK1379745],0%
6,Fc1cccc(COc2ccc(Nc3ncnc4nn5ccccc5c34)cc2Cl)c1 [GW689066],0%
7,Cc1ccc(O)cc1Nc1cc(C(F)(F)F)nc2ccc(-c3ccncc3)cc12 [GW630823],5%
8,Cl.Fc1ccccc1COc1ccc(Nc2ncnc3ccc(-c4nnc(C(F)(F)F)o4)cc23)cc1Cl [GW424170],0%
9,Clc1ccc(-c2cc(-c3c[nH]nc3-c3ccccn3)ccn2)cc1 [GW681251],0%
10,C[C@H]1CC[C@@H](C(=O)Nc2ccccc2)CN1c1cc(-c2ccc3c(N)n[nH]c3c2)nc(N)n1 [GSK2283293],0%
11,Oc1ccc2ncnc(Nc3ccc(OCc4ccccc4)cc3)c2c1 [GI262866],0%
12,N#Cc1ccc(Oc2ccc(Nc3ncnc4cc[nH]c34)cc2Cl)cc1,0%
13,CC(C)(C)c1ccc(-n2cnc3c(N)ncnc32)cc1 [SKF-97263],0%
14,Cc1ccc(C)c(NC(=O)NCCNc2ccnc(Nc3ccc(F)cc3)n2)c1 [GSK1379878],0%
15,CCn1c(-c2ccncc2)nc2cnccc21 [SB-735216],13%
16,COc1ccc(NC(=O)Nc2ccc(C)c(-c3ccc(C(=O)Nc4ccncc4)cc3)c2)cc1 [GSK1398475],0%
17,Clc1cc(Nc2ncnc3cc[nH]c23)ccc1OCc1ccccn1,0%

# System: TAOK3
# Settings: concentration: 1 μM, replicates: in singlicate; n = 1
row,Structure (SMILES),%Inh
1,CN1CCC(n2cnc(-c3ccc(F)cc3)c2-c2ccnc(NC3CCNCC3)n2)CC1 [SB-229482],0%
2,COc1cc2ncnc(Nc3ccc(OCc4ccccc4Br)c(Cl)c3)c2cc1OC.Cl [GI261590],0%
3,CC(=O)Nc1n[nH]c2ncc(-c3ccccc3)cc12 [SB-548492],8%
4,CNc1nccc(-c2c(-c3ccc(F)cc3)ncn2C2CCN(C)CC2)n1 [SB-222903],0%
5,O=C(Nc1ccccc1F)NC1CCN(c2ccnc(Nc3ccc(F)cc3)n2)C1 (stereo not shown) [GSK1379722],0%
6,O=C(NCCCN1CCCC1=O)c1cnc(NCc2cc(Cl)ccc2Cl)nc1NC1CCNCC1,0%
7,O=c1cc(N2CCOCC2)nc2n(Cc3cccc(Cl)c3)ccn12 [GSK2296823],0%
8,Nc1n[nH]c2nnc(-c3ccccc3)cc12 [SB-517389],3%
9,O=C(Nc1n[nH]c2nc(-c3ccco3)c(Br)cc12)c1ccc(CN2CCCC2)cc1.O=C(O)[C@H](O)[C@@H](O)C(=O)O [SB-742352],0%
10,Nc1nc(-c2cccnc2)c(-c2ccnc3ccccc23)s1 [GW684083],0%
11,c1ccc(-c2ccc3c(-c4ccnc(Nc5ccc6c(c5)OCCO6)n4)cnn3n2)cc1 [GW818941],5%
12,Nc1nc(-c2ccc3c(N)n[nH]c3c2)cc(N2CCC[C@@H](C(=O)Nc3ccccc3)C2)n1.O=C(O)C(F)(F)F.O=C(O)C(F)(F)F [GSK2288359],0%
13,COC(=O)c1cccc(NC(=O)NCCNc2ccnc(Nc3ccc(F)cc3)n2)c1 [GSK1379883],0%
14,COC(=O)c1c(-c2ccccc2)c2cc(Cl)ccc2c(=O)n1Cc1ccc(S(C)(=O)=O)cc1,0%
15,FC(F)(F)c1ccc(-c2cc(-c3c[nH]nc3-c3ccccn3)ccn2)cc1 [GW599550],0%
16,COc1ccc(NC(=O)c2ccc(-c3cc(-c4nnc(C)o4)ccc3C)cc2)cc1 [GW595885],0%
17,Cl.Cl.c1ccc(-c2cc3ccncc3cc2OC2CCNCC2)cc1 [GSK1122999],4%
18,CS(=O)(=O)CCNCc1nc(-c2ccc3ncnc(Nc4ccc(OCc5cccc(F)c5)c(Cl)c4)c3c2)cs1.Cl [GW583340],0%

row,Structure (SMILES),%Inh
1,Cn1ccc2ncnc(Oc3ccc(NC(=O)Nc4cccnc4)c(Cl)c3)c21,0%
2,Fc1cccc(COc2ccc(Nc3ncnc4sc(-c5ccc[nH]5)cc34)cc2Cl)c1 [GW707818],14%
3,Cl.Cn1ccc(-c2cccc(Nc3ccnc4cc(-c5nccs5)ccc34)c2)n1 [GW525701],0%
4,CS(=O)(=O)CCNCc1ccc(-c2ccc3ncnc(Nc4ccc(OCc5ccccc5)c(Cl)c4)c3c2)o1.Cl [GW574783],0%
5,COc1ccc(Nc2nccc(N3CCC(NC(=O)Nc4ccc5c(c4)OCO5)C3)n2)cc1 (stereo not shown) [GSK1379745],0%
6,Fc1cccc(COc2ccc(Nc3ncnc4nn5ccccc5c34)cc2Cl)c1 [GW689066],0%
7,Cc1ccc(O)cc1Nc1cc(C(F)(F)F)nc2ccc(-c3ccncc3)cc12 [GW630823],0%
8,Cl.Fc1ccccc1COc1ccc(Nc2ncnc3ccc(-c4nnc(C(F)(F)F)o4)cc23)cc1Cl [GW424170],0%
9,Clc1ccc(-c2cc(-c3c[nH]nc3-c3ccccn3)ccn2)cc1 [GW681251],0%
10,C[C@H]1CC[C@@H](C(=O)Nc2ccccc2)CN1c1cc(-c2ccc3c(N)n[nH]c3c2)nc(N)n1 [GSK2283293],0%
11,Oc1ccc2ncnc(Nc3ccc(OCc4ccccc4)cc3)c2c1 [GI262866],0%
12,N#Cc1ccc(Oc2ccc(Nc3ncnc4cc[nH]c34)cc2Cl)cc1,0%
13,CC(C)(C)c1ccc(-n2cnc3c(N)ncnc32)cc1 [SKF-97263],8%
14,Cc1ccc(C)c(NC(=O)NCCNc2ccnc(Nc3ccc(F)cc3)n2)c1 [GSK1379878],0%
15,CCn1c(-c2ccncc2)nc2cnccc21 [SB-735216],18%
16,COc1ccc(NC(=O)Nc2ccc(C)c(-c3ccc(C(=O)Nc4ccncc4)cc3)c2)cc1 [GSK1398475],0%
17,Clc1cc(Nc2ncnc3cc[nH]c23)ccc1OCc1ccccn1,0%
